Reference: PubChem BioAssay AID652257 (The Scripps Research Institute Molecular Screening Center, 2013)
The whole screen tested about 370,000 compounds, of which about 4,800 (1.3%) were called active. The full list was thinned out, with actives kept by preference. Unmarked numbers belong to inactive results.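 How the source made its calls: active means inhibition above about 21% made by adding two undisclosed values (limit read from the data); inactive means the rest.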

Biological target: Protein arginine N-methyltransferase 1 (Homo sapiens) (UniProt Q99873)
Assay: human PRMT1 activity-probe blockers – biochemical, fluorescence polarization, primary screen (AID 652257)
Settings: recombinant PRMT1, activity-based probe fluorescence polarization; at 2.79 µM; active compounds read high

Protein arginine N-methyltransferase 1 (Homo sapiens), sequence (Q99873 whole entry, looked up): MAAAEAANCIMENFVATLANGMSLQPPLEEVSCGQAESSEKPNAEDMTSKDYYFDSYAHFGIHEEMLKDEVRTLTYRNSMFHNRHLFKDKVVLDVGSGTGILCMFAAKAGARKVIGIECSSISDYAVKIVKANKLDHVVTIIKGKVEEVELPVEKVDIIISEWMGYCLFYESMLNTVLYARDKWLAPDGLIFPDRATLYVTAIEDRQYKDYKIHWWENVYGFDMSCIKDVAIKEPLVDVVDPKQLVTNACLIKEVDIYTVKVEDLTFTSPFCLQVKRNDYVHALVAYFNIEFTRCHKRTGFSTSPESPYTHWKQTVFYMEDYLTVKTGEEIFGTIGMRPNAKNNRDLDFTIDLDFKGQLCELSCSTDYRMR

SMILES | inhibition
Nc1[nH]c(/C=C2/CCCCC2n2[nH]c(=O)n(-c3ccccc3)c2=O)c(Cc2ccccc2)[n+]1Cc1ccccc1 (stereo not given) | -2.27%
CCOc1ccc(CN(Cc2ccco2)C(c2cccs2)c2nnnn2C(C)(C)C)cc1 (stereo not given) | 2.59%
CC(C)(C)C(=O)NCCCNc1ccc([N+](=O)[O-])cc1 | 9.07%
Cc1cccc(N2CCN(C(=O)/C=C/c3ccco3)CC2)c1C | 29.9% (active)
COc1ccccc1NC(=O)c1cc(Cl)nnc1Cl | 0.83%
COc1ccc(N2C(=O)/C(=C\c3ccco3)N=C2SCC(N)=O)cc1Cl | 25.5% (active)
COc1ccc(Cl)cc1-c1cc(C(=O)Nc2cc(OC)c(OC)c(OC)c2)[nH]n1 | -1.28%
O=S(=O)(c1ccc(Sc2nnc3ccccn23)nc1)N1CCOCC1 | 65.8% (active)
CN1C2CCC1CC(NC(=O)c1ccc([N+](=O)[O-])cc1)C2 (stereo not given) | -4.9%
Cc1ccccc1CN1C[C@@H]2C[C@@H](c3ccc4nsnc4c3)N3CCC[C@@]23C1=O | 1.62%
CCC(C)[C@@H](C(=O)OC)N(CCc1cn(Cc2ccccc2)nn1)S(=O)(=O)c1ccccc1Br (stereo not given in full) | 1.11%
O=C(CN1CCN(c2ccc(O)cc2)CC1)NC1CCCc2ccccc21 (stereo not given) | 26.1% (active)
Nc1nnc(SCC(=O)NCC(=O)Nc2ccc(F)c(F)c2F)s1 | 0.28%
O=S(=O)(NC1CC1)c1ccc(F)c(F)c1 | 0.17%
COc1ccc(C(=O)NC(=O)CSc2nnc(-c3ccco3)n2-c2ccccc2)cc1 | 4.1%
O=C1c2ccccc2C(=O)N1CCC(c1ccccc1)c1ccco1 (stereo not given) | 8.33%
C[C@H](C(=O)N(C)c1ccccc1)[C@@H](O)c1ccc2ccccc2c1 | 6.67%
CC(CCN1CCC(C(O)(c2ccccc2)c2ccccc2)CC1)Oc1ccc(Cl)cc1 (stereo not given) | 0.54%
Cc1cccc(OCCCC(=O)Nc2ccc(S(=O)(=O)N3CCCC3)cc2)c1 | 0.23%
COc1ccc(/C=C2/S/C(=N/N=C3\CC4CCC3(C)C4(C)C)NC2=O)cc1 (stereo not given) | -3.61%
Nn1c(SCC(=O)Nc2cccc3ccccc23)nnc1-c1cc(-c2ccc(F)cc2)n[nH]1 | 2.17%
CCOC(=O)N1C(=O)C[C@](Sc2ccc(C)cc2)(C(=O)OC)[C@H]1c1ccccc1 | 53.6% (active)

SMILES | inhibition
Cc1ccnc(SC2CC(=O)N(c3ccccc3)C2=O)n1 (stereo not given) | 8.05%
O=C1C(=O)N(Cc2ccc(-c3ccsc3)cc2)c2ccc(OC(F)(F)F)cc21 | -4.19%
COCCN1C(=O)C(=O)/C(=C(/O)c2ccc(S(=O)(=O)N3CCCCC3)cc2)C1c1ccc(OC)c(OC)c1 (stereo not given) | -2.03%
C=CCn1c(SCC(N)=O)nnc1-c1ccccc1OC | 5.94%
CN(CC(=O)NC1CCCC1)S(=O)(=O)c1cnc[nH]1 | -5.5%
Cc1ccc(Cn2cc(COC(=O)N(C)Cc3ccccc3)nn2)cc1 | 0.99%
C=CCN1[C@H](CC(C)C)COc2cccc(N3CCCC3)c2S1(=O)=O | 11.6%
CC(=O)N1CCc2cc(S(=O)(=O)NCCC(=O)N3CCCC3)ccc21 | 0.09%
Cc1ccccc1-n1c(SCC(=O)Nc2cccc3ccccc23)nc(O)cc1=O | 27.6% (active)
COc1ccnc(NC(=S)N2CCN(c3ncc(C(F)(F)F)cc3Cl)CC2)c1 | 35.6% (active)
O=C(O)C#Cc1cccc2ccccc12 | -1.9%
O=S1(=O)c2ccc(Br)cc2OC[C@@H](Cc2ccccc2)N1Cc1cn(Cc2ccco2)nn1 | -6.43%
Cc1cc(C)cc(NC(=O)N2CCC(N(C)CCC(C)C)CC2)c1 | -0.26%
CCC(CO)Nc1cccc2c1S(=O)(=O)N(Cc1cn(Cc3ccccc3C(F)(F)F)nn1)Cc1ccccc1O2 (stereo not given) | 0.43%
Cc1ccc2c(c1)N(CCCC(=O)NCc1cccnc1)C(=O)CO2 | 0.38%
COCCCNC(=O)C[C@H]1C[C@@]2(C(=O)OC)C(=C[C@H](C(C)(C)C)O[C@@H]2C)N(Cc2ccc(Cl)cc2Cl)C1=O | 4.84%
O=C(CSc1nc2sc3c(c2c(=O)n1-c1ccccc1)CCCC3)NN=Cc1ccc(OCc2ccccc2)cc1 | 0.97%
Cc1ccc(-n2c(SCC(=O)Nc3cccc4ccccc34)nnc2-c2ccccn2)cc1 | -1.87%
CC1(C(=O)NCc2ccc3c(c2)OCO3)CCN1C(=O)Cc1cccc2ccccc12 (stereo not given) | 24.5% (active)
CCCC1CCC2(CCCN2CCOC(=O)NCc2ccccc2)CC1 (stereo not given) | 5.29%
O=C1OC(NC(=O)c2ccccc2)C(N2CCOCC2)=C1Cl (stereo not given) | 0.25%
O=C(Oc1ccccc1Cl)c1ccc(N2CCOCC2)c([N+](=O)[O-])c1 | -1.29%

SMILES | inhibition
Cc1ccccc1N1CC(C(=O)Nc2nnc(SCCC3OCCO3)s2)CC1=O (stereo not given) | 5.12%
NS(=O)(=O)c1ccc(NC(=S)NC(=O)c2cccnc2)cc1 | 0.33%
CCCCC(=O)NC(c1ccc(OC)c(OC)c1)c1ccc2cccnc2c1O (stereo not given) | -1.04%
CCOc1ccc(Oc2c(Cl)cnn(-c3ccc(C)cc3)c2=O)cc1 | -1.68%
Cc1nnsc1C(=O)Nc1cccc(Cl)c1C | 2.23%
O=C(Nc1cccc(F)c1)c1cc(-c2ccco2)nc2ccccc12 | 30.3% (active)
CC(=O)Oc1ccc(N(C(C)=O)S(=O)(=O)c2ccc3ccccc3c2)cc1Br | -3.71%
NC(=O)C[C@@H]1NC(=O)CNC(=O)c2cc([N+](=O)[O-])cc(I)c2NCCC(C(N)=O)NC1=O (stereo not given in full) | -3.5%
CCN1C(=O)N[C@@H]2C[C@H](C(=O)N3CCCC3)[C@H](C)[C@H](c3ccccc3)C[C@@H]21 | -4.4%
O=C(Nc1cc(Cl)cc(Cl)c1)OCCN1CCCC12CCC(c1ccccc1)CC2 (stereo not given) | -4.6%
CN(CCO)c1cccc2c1S(=O)(=O)N(Cc1cn(Cc3ccc(C(F)(F)F)cc3)nn1)Cc1ccccc1O2 | 4.68%
COc1cc2c(cc1OC)C(Cc1cc(OC)c(OC)cc1[N+](=O)[O-])=NCC2 | 8.89%
O=C(COc1ccc(Cl)cc1[N+](=O)[O-])N1CCCCC1 | -4.9%
CSc1ccc(C=Nn2c(-c3ccc(F)cc3)n[nH]c2=S)cc1 | 21.3% (active)
COc1ccc(C(=O)OCC(=O)Nc2ccc3[nH]c(=O)[nH]c3c2)c(OC)c1OC | 3.04%
O=C(O)CCn1c(O)c(C=C2N=c3ccccc3=N2)sc1=S | 29.5% (active)
Cc1ccc(SC(C)C(=O)NCc2ccc(F)cc2)cc1 (stereo not given) | -5.15%
Cc1ccc(S(=O)(=O)NCCC(c2ccccc2)c2ccccc2)cc1C(=O)O | -5.2%
CC(=O)N1CCN(C(=O)c2cc(-c3ccc(Cl)s3)nc3ccccc23)CC1 | 2.92%
O=C(CCNC(=O)c1ccccc1)NN=Cc1ccc(Br)o1 | 24.6% (active)
Cc1cc2c(c(=O)n1C)C(C(C)C)C(C#N)=C(N)O2 (stereo not given) | 2.55%
c1ccc(C(=NNc2nc3ccccc3s2)c2ccccn2)cc1 | 27.5% (active)

SMILES | inhibition
O=c1/c(=C/c2ccc(CNS(=O)(=O)c3ccccc3)o2)sc2n1CCN=2 | 42.5% (active)
COc1ccc(CN2C(=O)N3Cc4cc(OC)ccc4C3CS2(=O)=O)cc1 (stereo not given) | 3.9%
O=S1(=O)c2c(cccc2N2CC[C@H](O)C2)O[C@@H]2CCN1C2 | -1.77%
CN[C@H]1C[C@H]2c3cc(N4CCOCC4)ccc3CCN2C[C@H]1[C@H](C)O | 1.75%
CC1CC1C(=O)OCC(=O)Nc1cccc(F)c1 (stereo not given) | 2.32%
O=C(NCCCN1CCN(c2ccc(F)cc2)CC1)Nc1ccc([N+](=O)[O-])cc1 | -0.66%
Cc1cccc(C)c1NC(=O)C(c1ccc(C(F)(F)F)cc1)n1c(=O)c(-c2ccco2)nc2ccccc21 (stereo not given) | 23.1% (active)
Cc1ccc(/C=C/C(=O)Nc2cc(S(=O)(=O)N3CCCCCC3)ccc2OCC(F)(F)F)o1 | 24.7% (active)
Cc1nnc(SCC(=O)NC2CCCC2)s1 | -0.7%
CSc1ccc(/C=N/N2CCN(Cc3ccccc3Cl)CC2)cc1 | 1.95%
CN(C)C(=O)CCc1ccc2c3c([nH]c2c1)[C@]1(CCc2ccccc2)[C@@H](C(=O)N2CCCCC2)C[C@H](CC(=O)NCCC2=CCCCC2)C(=O)N1CC3 | -1.05%
COc1cccc(-c2nn(-c3ccccc3)cc2/C=C(\C#N)C(=O)NCCCn2ccnc2)c1 | -2.79%
CC(C)(C)c1ccc(C(CC(=O)O)NS(=O)(=O)Cc2ccccc2)cc1 (stereo not given) | -1.05%
COc1cc(C2C(C(=O)c3ccco3)=C(O)C(=O)N2c2cc(C)on2)ccc1OCc1ccccc1 (stereo not given) | 4.72%
Cc1ccc(C(=O)CSc2nc3ccccc3c(=O)n2N)o1 | 6.79%
O=C(NC(Cc1ccccc1)C(=O)O)/C(=C\c1ccccc1)NC(=O)c1ccco1 (stereo not given) | -0.14%
CCc1cccc(CC)c1N1C(=O)CC(Sc2ccccc2N)C1=O (stereo not given) | -1.17%
O=S1(=O)c2c(cccc2N2CCSCC2)Oc2ccccc2CN1Cc1cn(Cc2ccc(F)cc2)nn1 | -0.69%
O=C(CN1CCc2ccccc21)NC(c1ccccc1)c1ccccc1 | -3.28%
